# According to article PMC5540273 (PLoS ONE, 2017):
# Legend:
# Details in all cases: concentration: 1 μM, replicates: in singlicate; n = 1
# [1] = test system: T1, TIE2
# T1 construct: gene TEK
# [2] = test system: TLK1
# [3] = test system: TLK2
# [4] = test system: TNIK
# [5] = test system: TNK1
# [6] = test system: TNK2
# [7] = test system: TNNI3K
# [8] = test system: T2, TRKA
# T2 construct: gene NTRK1
# [9] = test system: TRKB
# [10] = test system: T3, TRKC
# T3 construct: gene NTRK3
# [11] = test system: TRPM6
# [12] = test system: TSSK1B
# [13] = test system: TSSK3
# [14] = test system: TTK
# [15] = test system: TXK
# [16] = test system: TYK2(JH1domain-catalytic)
# [17] = test system: TYK2(JH2domain-pseudokinase)
# [18] = test system: TYRO3
# [19] = test system: ULK1
# [20] = test system: ULK2
# 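Further: KINOMEscan kinase panel screen.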
Compound,%Inh [1] [%],%Inh [2] [%],%Inh [3] [%],%Inh [4] [%],%Inh [5] [%],%Inh [6] [%],%Inh [7] [%],%Inh [8] [%],%Inh [9] [%],%Inh [10] [%],%Inh [11] [%],%Inh [12] [%],%Inh [13] [%],%Inh [14] [%],%Inh [15] [%],%Inh [16] [%],%Inh [17] [%],%Inh [18] [%],%Inh [19] [%],%Inh [20] [%]
COc1cc(Nc2nccc(N3CCC(NC(=O)C(C)c4ccc(Cl)cc4)C3)n2)cc(OC)c1OC (stereo not shown) [GSK1379757],0,0,0,0,0,6,0,63,0,43,0,0,19,0,0,38,31,0,0,0
Nc1nccc2scc(-c3ccc4c(c3)CCN4C(=O)Cc3ccccc3)c12 [GSK2576924],13,22,3,0,0,0,0,49,0,0,13,0,14,0,4,14,0,0,2,0
COc1cc(Nc2ccnc3ccc(C(F)(F)F)cc23)cc(OC)c1OC [GW577382],0,6,0,0,14,16,24,48,0,14,0,0,13,17,54,19,0,0,0,0
Cc1cccc(-c2nc(Nc3ccc4c(cnn4C)c3)c3ccccc3n2)n1 [GW876731],27,0,11,0,43,0,0,44,0,0,0,3,0,0,10,20,39,5,8,13
CCS(=O)(=O)c1ccc(OC)c(Nc2ncc(-c3ccc(F)cc3)o2)c1.Cl [GW591947],0,0,0,0,0,12,8,15,0,0,4,10,13,0,0,1,0,4,0,0
Cl.c1ccc(Cn2cnc3cc(Nc4ncnc5ccccc45)ccc32)cc1 [GW272142],0,0,0,0,0,15,0,0,0,0,0,12,10,0,0,13,21,0,7,0
COc1cc2ncn(-c3cc(OCc4ccncc4Br)c(C(N)=O)s3)c2cc1OC [GW854278],6,18,0,39,33,0,18,0,0,7,0,0,0,0,21,0,5,11,2,0
COc1cc2nccc(Nc3cccc(Oc4ccccc4)c3)c2cc1OC.Cl [GW284543],12,0,0,0,0,12,10,34,5,2,11,11,13,0,3,5,0,0,6,15
Cc1cccc(-c2cc(-c3c[nH]nc3-c3ccccn3)ccn2)c1 [GW679395],0,0,0,59,0,4,9,0,13,20,0,24,0,23,0,9,27,0,0,0
Nc1ncnc2c1ncn2-c1cccc(F)c1 [SKF-97560],0,0,0,4,23,15,100,60,41,41,74,22,20,0,0,38,35,9,7,26
CN1C(=O)C(Nc2ccccc2)=C(c2ccccc2)C1=O [SB-300079],0,3,41,7,0,0,0,0,9,11,0,0,0,0,0,0,17,0,6,12
